Screening data: PubChem, National Center for Advancing Translational Sciences (NCATS)
TRHR enhancer – qHTS for Small Molecule Agonists and Allosteric Enhancers of Human TRH Receptor: Primary Screen for Enhancers. AID 493056, 2011. TRHR cells, fluo-8 calcium fluorescence, EC20 TRH enhancement. hit rate 0.66% among 360,000. enhancement, % at 2 µM; in the data active = enhancement above about 30%
Target sequence (P34981 whole entry, looked up): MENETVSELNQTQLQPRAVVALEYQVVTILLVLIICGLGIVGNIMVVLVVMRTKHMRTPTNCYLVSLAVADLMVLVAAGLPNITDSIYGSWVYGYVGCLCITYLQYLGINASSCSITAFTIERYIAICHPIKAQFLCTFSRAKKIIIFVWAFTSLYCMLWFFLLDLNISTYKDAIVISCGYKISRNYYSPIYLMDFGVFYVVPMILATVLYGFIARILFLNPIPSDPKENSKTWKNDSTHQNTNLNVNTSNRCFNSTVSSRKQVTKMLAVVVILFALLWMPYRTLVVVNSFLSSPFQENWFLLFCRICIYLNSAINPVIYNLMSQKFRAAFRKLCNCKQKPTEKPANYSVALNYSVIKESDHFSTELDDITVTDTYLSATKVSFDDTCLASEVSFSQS
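TRHR-expressing cells loaded with fluo-8 calcium dye were read kinetically (ex 480/em 530) during compound addition, then stimulated with an EC20 of TRH (10 nM final). Enhancement of the Gq-mediated intracellular calcium response was scored.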
D1 agonist – Allosteric Agonists of the Human D1 Dopamine Receptor: qHTS. HEK293 T-REx D1 cells, calcium flux, agonist mode. activation, % at 2 µM. hit rate 1% among 360,000
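Tetracycline-induced HEK293 TREx D1 cells, force-coupled to calcium signalling, were dye-loaded with a no-wash calcium kit. Compound was pin-added after a 10 s baseline. Fluorescence was read kinetically at 1 cycle/s for 180 s, with calcium rises flagged as agonism.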
D1 potentiator – Potentiators of Human D1 Dopamine Receptor: qHTS; D(1A) dopamine receptor (Homo sapiens), P21728; HEK293 TREx D1 cells, calcium flux, dopamine EC20 potentiation; potentiation, % at 10 µM; hit rate 0.036% among 360,000; AID 504651, 2011; in the data active = potentiation above about 30%
D1 antagonist – Antagonist of Human D 1 Dopamine Receptor: qHTS | AID 504652, 2011 | D(1A) dopamine receptor (Homo sapiens), P21728 | HEK293 TREx D1 cells, calcium flux, dopamine EC80; active compounds read low | activity change, negative = inhibition, % at 10 µM | hit rate 3.2% among 360,000; in the data active = activity change below about -30%
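Kinetic fluorescence of a calcium dye serves as the read-out. D1-expressing Hek293 Trex cells, induced overnight at 30 C, are exposed to compound for 180 s before an EC80 dopamine addition, then read 180 s further.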
TRHR ag – qHTS for Small Molecule Agonists and Allosteric Enhancers of Human TRH Receptor: Primary Screen for Agonists; AID 493084, 2011; hit rate 0.18% among 360,000; Thyrotropin-releasing hormone receptor (Homo sapiens), P34981; TRHR cells, calcium flux fluo-8, FDSS agonist mode; activation, % at 2 µM
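TRHR-expressing cells, plated overnight in medium with 10% serum, were loaded with fluo-8 calcium dye at room temperature. After a 10 s baseline, library compound was pin-added and calcium release was recorded kinetically (ex 480/em 530) as agonist response.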
A number is an active result; - = inactive; . = no result shown; ! = not confirmed by another sample. In the library only some 4.6% were active in any assay of this set; here they are far more common. Rule as the data show it, unless noted: active = activation above about 30%; inactive = the rest.

SMILES	TRHR enhancer	D1 agonist	D1 potentiator	D1 antagonist	TRHR ag
Nc1cnccc1C(=O)O	-	32	-	-	-
Cc1ccccc1OCC(O)CN1CCN(CCN2C(=O)c3cccc4cccc(c34)C2=O)CC1 (stereo unspecified)	-	-	-	-	-
CCOc1ccc(CNC(=O)CC(C)n2nc(C)cc2C)cc1OC (stereo unspecified)	-	-	-	-	-
CC(C)CCNC(=O)C1CCN(S(=O)(=O)c2cccc3nsnc23)CC1	-	-	-	-	-
Nc1nc(CCl)nc(N(c2ccccc2)c2ccccc2)n1	-	-	-	-	-
CCc1ccc(CN2CCC(CO)(CC3CCCCO3)CC2)o1 (stereo unspecified)	-	-	-	-38	-
O=C(Nc1ccc(Cl)cc1)c1ccc(-n2cnnc2)cc1	-	-	-	-	-
COc1ccccc1NC(=O)c1ccc2[nH]c(C)c(C)c2c1	-	-	-	-	-
CCOc1cc(CNCC(C)C)c(Cl)cc1OCC(=O)Nc1ccccc1	-	-	-	.	-
COc1ccc(NC(=O)c2c(Nc3ccccc3)sc(C(=O)c3ccc(F)cc3)c2N)cc1	-	-	-	-	-
CCOC(=O)c1ccc(N=C2SC(C(=O)Nc3ccccc3)CC(=O)N2C)cc1 (stereo unspecified)	-	-	-	-	-
CCOc1cc(C(=O)Nc2ccc([N+](=O)[O-])cn2)cc(OCC)c1OCC	-	-	-	-51	-
CC(C)CC(=O)Nc1ccc(C(=O)CN2CCN(c3ccc(O)cc3)CC2)cc1	-	-	-	-	-
CCOc1ccc(CCNC(=O)COC(=O)c2ccc(OC(C)C)cc2)cc1OCC	-	-	-	-	-
COc1cccc(-c2nc3ccc(O)cc3c(=O)o2)c1	36	-	-	-	-
O=C1CCC2CCCCC2(O)O1 (stereo unspecified)	33	-	-	-	-
COc1cc(C(=O)NCCOc2cc(C)cc(C)c2)c(Br)c(OC)c1OC	-	-	-	-	-
Cc1ccc(CSc2nc3c(cc2C#N)CCC3)cc1	-	-	-	-35.1	-
N#Cc1cc2c(nc1SCC(=O)Nc1sc3c(c1C#N)CCC3)CCC2	-	-	-	-42	-
CCOC(=O)c1c(C)[nH]c(CCC(=O)NCCCN2CCN(c3ccc(F)cc3)CC2)c1C	-	-	-	-37	-
CCOC(=O)N1CN(C(=O)OCC)CN(C(=O)OCC)C1	-	-	-	-	-
CCOc1ccc(N(CC(=O)Nc2cccc(Cl)c2)S(=O)(=O)c2c(C)noc2C)cc1	-	-	-	-36	-
CCN(c1ccccc1)S(=O)(=O)c1ccc(Cl)c(NC(=O)COC(=O)C2CC2C)c1 (stereo unspecified)	-	-	-	-31	-
COC(=O)c1ccccc1NC(=O)Cn1c(=O)n(CCCCC(=O)NCc2ccc3c(c2)OCO3)c(=O)c2ccccc21	-	-	-	-	-
O=C1CN(C(=O)COc2ccccc2)C(c2ccc(F)cc2)c2cc(Br)ccc2N1 (stereo unspecified)	-	-	-	-	-
SMILES	TRHR enhancer	D1 agonist	D1 potentiator	D1 antagonist	TRHR ag
CC1=NN(C(=O)c2ccc(Br)cc2)C(O)(C(F)(F)OC(F)(F)F)C1 (stereo unspecified)	-	-	-	-	-
CCN(CC)c1ccc(N)cc1S(=O)(=O)Nc1ccccc1OC	-	-	-	-32	-
Cc1ccc(-n2nc(C)c3c(C(=O)O)cc(C)nc32)cc1	-	-	-	-49.6	-
O=C(NCCCN1CCN(c2ccccc2)CC1)c1ccc2nc(CCc3ccccc3)oc2c1	-	32.5	-	-59.9	-
N#Cc1cnn2ccc(-c3ccc4c(c3)CCC4)nc12	-	-	-	-30.7	-
COC(=O)c1ccc(CN2C(=O)NC(CC(C)C)C2=O)cc1 (stereo unspecified)	-	-	-	-32	-
CCOC(=O)c1ccc(NC(=S)N2CCSC2c2ccc(Cl)cc2)cc1 (stereo unspecified)	-	31	-	-	-
O=C(CSCc1ccccc1)N/N=C/c1cc2c(cc1Br)OCO2	-	-	-	-	-
COc1ccc(-n2c3c(c(=O)[nH]c2=O)C(NC(C)=O)(C(F)(F)F)C(=O)N3)cc1 (stereo unspecified)	-	-	-	-54!	-
CC(=O)N1CCN(S(=O)(=O)c2cccc(C(=O)OCC(=O)N(CCC#N)c3ccc(F)cc3)c2)CC1	-	-	-	-	-
Cc1ccccc1C(=O)N/N=C1\SCC(=O)N1Cc1ccco1	36.7	-	-	-	-
Cc1cc(Cl)ccc1OC(C)C(=O)NN=C1CCCCCC1 (stereo unspecified)	-	-	.	-31	-
CN1CCN(CCCNC(=O)c2nnc(Cc3c(F)cccc3Cl)o2)CC1	-	-	-	-	-
CC(C)(C)C(=O)OCc1cc(=O)n2nc(C3CCCCC3)sc2n1	-	-	-	-33	-
COc1ccc(/C(N)=N/OC(=O)C2CCC(=O)N2S(=O)(=O)c2ccc(C)cc2)cc1 (stereo unspecified)	-	-	-	-32	-
O=[N+]([O-])c1cccc(-c2nn(-c3ccccc3)cc2CO)c1	-	-	-	-	-
Fc1cccc(Cl)c1CSc1nnnn1-c1ccc2c(c1)OCO2	-	-	-	-32.1	-
C=Cc1ccc(Cn2c(C(=O)O)c(CNC3CCCCC3)c3ccc(OC)cc32)cc1	-	-	-	-	-
COCC(C)N1CCC(n2nccc2NC(=O)CCCc2ccccc2)CC1 (stereo unspecified)	-	-	-	-	-
O=C(Cc1ccc(Cl)cc1Cl)NCc1cccnc1	-	-	-	-41	-
CCOc1ccccc1NC(=O)CSc1c(C)cnc2c1c(=O)n(C)c(=O)n2C	-	-	-	.	-
Cc1cc(C)cc(NC(=O)N2CCCN(c3c(Cl)cncc3Cl)CC2)c1	-	-	-	-33	-
c1ccc(CN2CCN(CCOCCOc3cccc4ccccc34)CC2)cc1	-	-	-	-43	-
Cc1ccc(NC(=O)c2ccc3c(=O)n4c(nc3c2)CCCCC4)cc1F	-	-	.	-	-
Cc1ccc2occ(CC(=O)N(Cc3ccc(Cl)cc3)Cc3ccco3)c2c1	-	90	-	-	-
COc1cc(CNC2CCCC2)c(Br)cc1OC1CCCC1	-	-	-	-30.2	-
